Measured values: the supplement of paper PMC6555819

Key:
Experiment in all cases: PBM binding z-score (relative to random genomic background probes); higher = stronger binding; sequences stand for … in GC…GCGATTGACAGCGTAGAATGAAGG
[1] = tested on: RARb homodimer (NR concentration 270 nM)
In short: (§1)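 Probes were double-stranded and carried 34-nt variable regions with direct-repeat seeds, single-nucleotide variants, half-site ablations and random human genomic background sequences, printed on custom Agilent 4×180K protein-binding microarrays. Arrays were incubated 1 h with ligand-free nuclear receptor dimers in PBS pH 7.4, 2% milk, 0.02% Triton X-100, 1 mM DTT, 0.2 mg/mL BSA and 0.4 mg/ml salmon testes DNA. Antibodies against each partner (one per run) detected binding, and scanned fluorescence was regression-normalized. Binding z-scores use the random background probes as reference.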

[2] = tested on: RARg:RXRa (NR concentration 270 nM, RXRa partner concentration 90 nM)
In short: as §1

[3] = tested on: RARg homodimer (NR concentration 270 nM)
In short: as §1

[4] = tested on: RXRa DBDmut IVT, anti-RXR (DBD mutation: RXRa K156A/R161A, NR concentration 90 nM)
In short: as §1

[5] = tested on: RXRa homodimer (NR concentration 180 nM)
In short: as §1

[6] = tested on: THRa:RXRa (NR concentration 90 nM, RXRa partner concentration 90 nM)
In short: as §1

[7] = tested on: THRa homodimer (NR concentration 90 nM)
In short: as §1

[8] = tested on: VDR homodimer (NR concentration 270 nM)
In short: as §1

Sequence | PBM binding z-score [1] | PBM binding z-score [2] | PBM binding z-score [3] | PBM binding z-score [4] | PBM binding z-score [5] | PBM binding z-score [6] | PBM binding z-score [7] | PBM binding z-score [8]
CCTACTGGGCGAAAAAGGTCATTGATGCCGATAA | 4 | 3.97 | 3.43 | 0.151 | 4.51 | 3.05 | -0.0329 | 1.75
CCTTACGGGTCACTGACAGGTAATAGCATTTGGA | 2.83 | 5.08 | 4.26 | 1.55 | 4.7 | 2.64 | 0.085 | 0.456
CGTCCAAGGTCAAAGCTAGGTCAGTGAAAGCATT | 5.03 | 7.9 | 7.36 | 4.1 | 6.47 | 4.57 | 2.86 | 3.7
CCTACTGGGCCAAAAAGGTCGTTGATGCCGATAA | 1.92 | 1.18 | 0.763 | 0.0571 | 1.38 | 1.26 | -0.297 | 1.13
CCTTACGCGTCAAGGTTATAGCACGGGTGGTACG | 0.818 | 0.576 | 0.348 | 0.122 | 1.06 | 1.5 | 0.517 | 0.299
CATACAGGGTCAGCTAGGCCAGATTAGGGACGGC | 3.37 | 4.39 | 4.22 | 1.47 | 4.12 | 3.18 | 1.09 | 0.951
GCATATAGGTAATACAAGGTGAAACTCCGATTGT | 0.806 | 0.886 | 0.775 | 0.602 | 1.06 | 4.51 | 1.21 | 0.121
CCTAGCAGGCCAGGGTCATTCAAGCATTTCGCTT | 2.54 | 2.93 | 1.89 | 1.62 | 3.35 | 2.93 | 0.719 | 2.77
GGAACGAGGGCATTCGAGTTGATAGCCTGGCGAT | 0.74 | 0.929 | 1.41 | 3.31 | 0.739 | 3.25 | -0.752 | 3.28
CCTTACGAGTCACTCCAGGTTATAGCATCGGAGT | 0.938 | 0.686 | 0.863 | 0.584 | 0.475 | 3.69 | 1.07 | 0.838
TCTAGTAGGCCAGAGGGTCACTCAAGAGGTACGG | 2.95 | 2.83 | 2.16 | 0.571 | 2.75 | 1.74 | 0.0135 | 0.631
AGAATGAGGTTAAGATCAGGGATACAGAATACAT | 1.26 | 2.17 | 1.83 | 1.17 | 2.45 | 2.78 | 1.25 | 0.506
AGAACGAGGGCACGCCGAGTTGATAGCAGAGTAG | 1.2 | 1.96 | 2.36 | 1.75 | 1.47 | 1.96 | -0.089 | 1.81
TCCTGTAGATCAAGCAGGTTAAGAAAGCCTGAGT | 0.0843 | -0.142 | -0.295 | 0.428 | 0.45 | 0.254 | -0.566 | 0.241
CCAGACAGGCGAGAAGGTAACTCAGCCTCGATTA | -0.738 | -0.546 | -0.427 | -0.382 | -0.473 | -0.499 | -0.402 | -0.366
CGTCCAAGGTCATAGGAGATCAGTGAAGACAGAT | 3.65 | 5.88 | 6.14 | 4.11 | 6.2 | 3.82 | 2.46 | 3.14
TCATATACGTAAAAGGTGAAAGTCGGTGTGGTAA | 1.94 | 1.27 | 0.986 | 1.98 | 2.01 | 1.36 | 0.293 | 0.435
CCTAGCAGGCCAATCTGGGTCAGTCAAGGCTTGA | 1.82 | 0.465 | 1.02 | -0.281 | -0.197 | 2.97 | -0.159 | -0.52
GCTATTAGTTGAAAGGGCACCCGAATGATTCTCG | 1.78 | 1.18 | 1.03 | 1.06 | 1.43 | 0.64 | 0.229 | 0.843

Sequence | PBM binding z-score [1] | PBM binding z-score [2] | PBM binding z-score [3] | PBM binding z-score [4] | PBM binding z-score [5] | PBM binding z-score [6] | PBM binding z-score [7] | PBM binding z-score [8]
CTCGAAACGTCGTGCTCAGGTGAGTATACCAAAC | -0.132 | -0.476 | -0.311 | -0.187 | -0.479 | 0.94 | 0.555 | -0.446
TATACACGGTCAAAGGCCAGAGTACGAATGTCGA | 2.33 | 2.53 | 2.87 | 0.0328 | 1.45 | 0.581 | -0.253 | 0.761
ACTTACAGGTCAACGAGGTTATAGCACGCGTATA | 4.19 | 5.93 | 5.75 | 2.76 | 5.89 | 4.02 | 1.8 | 4.27
ATATTTAGGTTAAGGGTCATTCAGGTTGGTTCGC | 4.22 | 4.81 | 3.84 | 2.51 | 5.68 | 3.95 | 3 | 5.16
TTTTGTAGATCAAGCAGGTTAAGAAAGCCTGAGT | 0.054 | -0.111 | -0.119 | -0.757 | 0.19 | 0.502 | -0.555 | 0.443
GCTAGTTGGTCTGTAAAAGGTCACACACCGGTCG | 5.02 | 5.01 | 4.62 | 0.681 | 5.65 | 3.52 | 1.78 | 1.81
ACTCGGAGGACAAAGGTCCGAGCTACGCCAGTGA | 0.57 | 0.663 | 0.927 | 0.364 | 0.0174 | 0.646 | -0.259 | -0.261
TCATATAGGTAAAAGGCGAAAGTCGGTGTGGTAA | -0.139 | 0.0161 | -0.195 | 1.51 | 0.665 | -0.0856 | -0.0858 | 0.0813
TCTTGTAGATCAGCAGGTTAAGATAGCTGGCCAA | -0.0544 | -0.0434 | -0.135 | 0.631 | 0.48 | 0.172 | -0.238 | -0.295
CCAGACAGGTAAGAAGGTAACTCAGCCTCGATTA | -0.0494 | 0.201 | 0.207 | -0.00945 | 0.0209 | 0.0122 | 0.113 | -0.0609
TCATATATGTAAAGGTGAAAGTCGAACGATATGA | 1.45 | 1.45 | 1.16 | 0.622 | 2.19 | 1.19 | -0.594 | 0.112
TCATATAGCTAATACAGGTGAAAGTCGGCATCTA | -0.00242 | 0.298 | 0.338 | 1.09 | 0.758 | 0.42 | -0.541 | -0.107
TCTTGTAGATCAACAGGAGGTCAAGAAAGATCGA | 3.47 | 4.04 | 2.84 | 0.518 | 3.64 | 3.02 | 0.86 | 0.803
AGAACCAGGGCAATGAGTTGATAGCACGGGTGGC | 0.48 | 0.321 | 0.673 | 0.0529 | 0.352 | 0.225 | -0.251 | 0.986
CTTCCAAGGTCAGCAGGTCAGTGAAAGCGACGTG | 5.26 | 6.14 | 6.94 | 2.24 | 5.48 | 3.83 | 2.79 | 1.68
CCGACTGGGGCATCAGGTTACCATAAGCCAGCCC | 0.867 | 0.461 | 0.586 | -0.734 | 0.214 | 0.994 | 0.484 | -0.423
TCGAGTAGGTTAGGGGCATTCACAATGGCGTCGA | 0.776 | 0.234 | 0.502 | 0.518 | 0.424 | 1.06 | 0.276 | 1.04
GCAGACAGGTGAAACGCAGGTAACTGAGGGTGGC | 0.0628 | 0.86 | 0.142 | -0.51 | 0.568 | 1.06 | -0.377 | -0.727
TCTTGTAAATCAAGCAGGTTAAGAAAGCCTGAGT | 0.102 | 0.0304 | -0.176 | 0.73 | 0.26 | 0.147 | -0.571 | -0.0324

Sequence | PBM binding z-score [1] | PBM binding z-score [2] | PBM binding z-score [3] | PBM binding z-score [4] | PBM binding z-score [5] | PBM binding z-score [6] | PBM binding z-score [7] | PBM binding z-score [8]
GGAACGAGGGCATTCGAGTTGATACCATGGCGAT | 0.873 | 1.26 | 1.46 | 3.31 | 0.823 | 3.34 | -0.337 | 3.45
GATACAGGGTCAGATAGAGGCCAGAGTATGGAAA | 3.28 | 6.34 | 4.42 | 1.75 | 4.42 | 3.16 | 0.893 | 1.42
ACAGACAGGTGATGAAGGTATCTCAGGCTATCAT | 0.276 | 0.119 | 0.27 | -0.321 | 0.203 | 0.741 | -0.068 | -0.586
CCTAGTAGTTGACCATAAGGGCAACCGAAGCTCG | 2.08 | 1.13 | 0.854 | -0.02 | 0.613 | 1.81 | 1.16 | 0.728
AGTCAAAGTTCAGGACGAGGAAACGTAAAGCACG | 2.85 | 4.29 | 4.75 | 2.81 | 3.17 | 2.42 | 0.288 | 1.64
CCTAGTTGGTCAGGAGGTGACACACCGGATATGA | 1.48 | 1.12 | 1.22 | -0.691 | 0.768 | 1.18 | 0.64 | 0.232
CCTTACCGGTCACGAGGTTATAGCACGACGAGCG | 3.08 | 4.01 | 3.68 | 0.188 | 2.62 | 2.37 | 1.43 | 1.34
GTACCAAGGTGAATAGGTCGTTTATGAGTAGGCG | 1.75 | 2.69 | 1.2 | 0.0866 | 2 | 1.95 | 0.576 | 0.299
GCGACTGGGGCAAAGCAGGCTACCATAAGGTTGG | 0.228 | 0.143 | 0.207 | -0.628 | 0.0152 | 1.59 | -0.688 | -0.862
ATCGACAGGTCGTGAGGTGAGTATACAGAAAGGC | 1.39 | 2.07 | 1.67 | 0.0757 | 2.17 | 2.38 | 1.28 | 0.435
CTACAAAGGTGAACAAGGTCGTTGATTACTATTC | 3.33 | 3.64 | 3.01 | 1.76 | 3.64 | 3.69 | 1.37 | 2.51
CGAACTAGGTCATTGACAGCACAGTGAATAGTAA | 2.36 | 3.46 | 4.03 | 2.29 | 2.47 | 2.31 | 0.694 | 1.08
TCGAGTAGGTTAGTCGGGGCTTTCAGCCAACATA | -0.364 | -0.483 | -0.728 | 0.169 | -0.346 | 1.11 | -0.892 | -0.862
CAAACTAGGTCACAGAGGTCAAAGTACGTGCGTA | 5.51 | 7.48 | 7.65 | 3.46 | 7.8 | 4.75 | 2.64 | 6.77
CCAGACAGGTGAAAGGTAACTCAATCTGGTACGC | 1.19 | 1.48 | 0.946 | 0.203 | 2.39 | 1.1 | 0.0708 | -0.0474
CGTCCAAGGTCATAGGTCAGTGAAGAGATGACGG | 4.84 | 6.97 | 6.86 | 3.61 | 8.18 | 4.31 | 2.65 | 3.51
TCATATAGGTAAAGGTGCAAGTCGAACGATATGA | 0.0991 | 0.803 | 0.522 | 0.75 | 1.18 | 0.151 | -0.746 | 0.385
GCAGACAGGTGAAACGCAGGTAGCTCAGGGTGGC | -0.0117 | 0.108 | -0.0233 | -0.578 | 0.367 | 0.401 | -0.86 | -0.785
CCTACTGGGCCACGAAGGGTCATTGATTCAGTGA | 3.41 | 2.96 | 2.73 | -0.323 | 2.86 | 3 | -0.121 | 1.53
